The sample as a whole holds a higher share of hits than the screen did.
MgrA DNA FP – S. aureus MgrA activity modulators, primary screen, biochemical, S. aureus Newman, fluorescence polarization; MgrA-DNA binding; inhibition, % (test concentration not listed); 84,000 compounds, 0.13% hits; AID 602314, 2012; in the data active = inhibition above about 30%, passing the limit was not always enough;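 note: higher means less MgrA bound to DNA so lower polarization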
A number is an active result; . = inactive.

SMILES	MgrA DNA FP
Cc1cc(C)n(-c2ccc(C(=O)O)cc2)n1	.
Cc1[nH]c2ccc(C(=O)O)cc2c1CC(=O)O	.
Cc1ccc(C)n1C(CC(=O)O)c1ccc2c(c1)OCO2 (centres undefined)	53
CCCOc1cccc(C(=O)NCc2cccnc2)c1	.
COc1ccc([N+](=O)[O-])cc1-c1ccc(/C=c2/sc3nc4cc(C)c(C)cc4n3c2=O)o1	.
CCC(C(=O)NC(C)c1ccc2c(c1)OCO2)c1ccccc1 (centres undefined)	.
CCOc1ccc(C(=O)C(C)Sc2nnc(-c3ccc(Br)cc3)o2)cc1 (centres undefined)	.
O=C(Nc1ccc(N2CCCCC2)cc1)c1ccncc1	.
CSC(N)=Nc1ccc(Cl)cc1	.
CCN(CC)Cc1cc(C2N(C(C)=O)c3cccc4cccc(c34)N2C(C)=O)ccc1O	.
CCOc1ccc2nc3c(=O)[nH]c(=O)[nH]c3nc2c1	.
O=c1cc(O)c2sc3nc(-c4ccco4)cc(C(F)(F)F)c3c2[nH]1	88.0
CCOC(=O)Cc1ccc(NC(=O)N2CCOc3ccccc32)cc1	.
CC1=C/C(=N\S(=O)(=O)c2ccccc2)C=CC1=O	.
O=C(O)c1cc2c3c(c1)C1C=CCC1C(c1ccccc1)N3CC1CC=CC21 (centres undefined)	.
O=C(N/N=C/c1cc(Br)ccc1O)N/N=C/c1cc(Br)ccc1O	.
O=C(O)Cc1c[nH]c2ccccc12	.
O=C1c2ccc(S(=O)(=O)O)cc2-c2nc(-c3ccccc3)nc3ccc(Cl)c1c23	80.9
CCN(CC)Cc1cc(O)c(CN(CC)CC)cc1O	60
CCCc1cc(=O)[nH]c(/N=C(\N)Nc2cc(Cl)ccc2OC)n1	.
C/C(=N\OCc1cccc(C(=O)O)c1)c1ccc(Cl)c(Cl)c1	.

Compound activity: PubChem, ICCB-Longwood Screening Facility, Harvard Medical School
